High-throughput results from PubChem BioAssay.
GPR151 ag: activators of human GPR151, primary screen, cell-based, PathHunter beta-arrestin, luminescence; G-protein coupled receptor 151 (Homo sapiens), Q8TDV0; PathHunter beta-arrestin GPR151 cells; activation, % at 11.2 µM; 650,000 tested, 1% active; AID 1508602, 2020; in the data active means activation above about 4.9%
TEAD-YAP inh: TEAD-YAP interaction inhibition, primary screen, TEAD-YAP interaction inhibitor project, luminescence, HEK-TIYL cells. TEAD-Gal4/YAP UAS-luciferase luminescence. inhibition, % at 9.12 µM. 640,000 tested, 1.4% active. AID 1259422, 2018; in the data active means inhibition above about 32%
FBW7 act: FBW7 E3 ligase activators, primary screen, biochemical, AlphaScreen, human; 650,000 tested, 0.13% active; AlphaScreen FBW7–phospho-cyclin E peptide binding, activator screen; normalized activity (activation), % at 26.1 µM; F-box/WD repeat-containing protein 7 (Homo sapiens), Q969H0; AID 1259310, 2017; in the data active means normalized activity above about 1.9%;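 further: purified mutant Fbw7 with reduced substrate affinity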
MITF inh: MITF inhibitors, primary screen, biochemical, AlphaScreen, human. inhibition, % at 2.6 µM. AlphaScreen MITF homodimerization, bead proximity signal. AID 1259374, 2018. Microphthalmia-associated transcription factor (Homo sapiens), O75030. 650,000 tested, 0.91% active; in the data active means inhibition above about 50%
Target sequence (O75030 whole entry, looked up): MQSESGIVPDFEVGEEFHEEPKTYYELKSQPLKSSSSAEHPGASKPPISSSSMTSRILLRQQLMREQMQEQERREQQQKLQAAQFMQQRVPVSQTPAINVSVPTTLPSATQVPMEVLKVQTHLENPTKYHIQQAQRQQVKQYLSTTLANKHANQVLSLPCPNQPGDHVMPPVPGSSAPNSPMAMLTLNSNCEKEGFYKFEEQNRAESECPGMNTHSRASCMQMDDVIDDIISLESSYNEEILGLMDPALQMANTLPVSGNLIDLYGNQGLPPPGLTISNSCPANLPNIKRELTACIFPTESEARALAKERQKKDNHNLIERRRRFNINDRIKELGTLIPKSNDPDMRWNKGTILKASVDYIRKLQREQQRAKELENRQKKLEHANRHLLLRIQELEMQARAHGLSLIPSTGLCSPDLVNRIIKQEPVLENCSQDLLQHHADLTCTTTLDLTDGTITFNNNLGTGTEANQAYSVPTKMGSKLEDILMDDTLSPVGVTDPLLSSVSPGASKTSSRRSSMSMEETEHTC
Hits are given with their value; 0 = inactive; ! = not confirmed by another sample. An excerpt weighted towards active compounds, which were near 3.4% of everything screened.

SMILES	GPR151 ag	TEAD-YAP inh	FBW7 act	MITF inh
Cc1ccnc(NC(=O)CCC(=O)N(CC(=O)NCCc2ccccc2)C2CCCC2)c1	0	0	0	0
Cc1cccc(OCC(=O)Nc2nccs2)c1C	0	32	0	0
Cc1noc(C)c1COC(=O)c1ccccc1I	0	0	0	0
O=C(Oc1ccccc1)c1cc2ccccc2oc1=O	0	0	0	0
Oc1ccc(Nc2nccn3c(-c4ccsc4)cnc23)cc1	0	37	0	0
O=C(CCl)Nc1ccc(CN2CCCCC2)cc1	0	0	0	0
CCC(C)(C)NS(=O)(=O)c1cc2c(cc1C)N(C(C)=O)CCO2	0	0	0	0
Cc1cccc(-n2ncc3c(N4CCCC4)ncnc32)c1	0	52	0	0
Cc1ccccc1CC1(CO)CCCN(Cc2ccccn2)C1 (configuration not stated)	0	0	0	0
COCc1cc(CN2CCCCC2)c(O)c2ncccc12	0	76	0	98
O=C1CCC(CCC(=O)N2CCSCC2)(Cc2cccs2)N1 (configuration not stated)	0	0	0	0
COc1ccc(C(=O)/C=C/c2cccc(F)c2)cc1	0	0	0	0
COCCNC(=O)C1CCN(Cc2cc(OC)ccc2OC)CC1	0	0	0	0
CCOC(=O)c1ccc(Nc2c3c(nc4ccccc24)CCC3)cc1	0	42	0	0
CC(=O)NC(Nc1nnc(-c2ccccc2)s1)C(Cl)(Cl)Cl (configuration not stated)	0	0	0	0
Cc1ccc(C(=O)Oc2cc(N)n(S(=O)(=O)c3ccc(C)cc3)n2)cc1	0	0	0	0
COC(=O)C1=C(N)Oc2cc(C)n(CC3CCCO3)c(=O)c2C1c1ccc(Cl)cc1 (configuration not stated)	0	0	2.3	0
CC(C)n1cnc2c(NCc3cccnc3)nc(Nc3nccc4ccccc34)nc21	0	32	0	0
COC(=O)c1c(OCc2ccccn2)cc(=O)n2c1CCN(C(=O)C1CCCCC1)CC2	0	0	0	0
CC(C)(C)OC(=O)N/N=C\c1cccc(/C=N/NC(=O)OC(C)(C)C)c1	0	65	0	0
O=C(Nc1cccc(-c2nc3ccc(NC(=O)c4cccnc4)cc3o2)c1)c1cccnc1	0	41	0	0
CCCOC(=O)c1ccc(NC(=O)c2ccc3c(c2)OCCO3)cc1	0	41	0	0
O=[N+]([O-])c1ccc(N2CCN(C/C=C/c3ccccc3)CC2)c([N+](=O)[O-])c1	0	0	0	0
N=C1/C(=C/c2ccc([N+](=O)[O-])o2)C(=O)N=C2SC(c3ccco3)=NN12	0	0	0	91
O=C(CCCn1ncn2c(cc3occc32)c1=O)NCC1CCCO1 (configuration not stated)	0	0	0	0
SMILES	GPR151 ag	TEAD-YAP inh	FBW7 act	MITF inh
CC1CCCC(NCc2c(C(=O)O)n(Cc3ccccc3Cl)c3ccccc23)C1C (configuration not stated)	0	0	0	0
COc1cccc(OCCOc2ccc(/C=C3/C(=N)N4N=C(Cc5ccccc5)SC4=NC3=O)cc2)c1	0	0	0	0
COc1ccc(COC(=O)C2=C(C)NC(=O)NC2c2ccc(C)cc2)cc1 (configuration not stated)	0	0	0	0
CCC(C)Nc1nc(-c2c[nH]c3ccccc23)cs1 (configuration not stated)	0	0	3.9	0
Cc1nc2sccn2c1-c1csc(Nc2ccc(N(C)C)cc2)n1	0	55.1	0	0
CC(=O)CCC(=O)N1CCC(C2(Cc3cccc(F)c3)NC(=O)N(CC(C)C)C2=O)CC1 (configuration not stated)	0	0	0	0
O=C(Nc1cccc([N+](=O)[O-])c1)c1cccc(S(=O)(=O)Nc2ccc(Cl)cc2)c1	0	0	0	0
CC1CC(=O)N(CC(=O)Nc2ccc([N+](=O)[O-])cc2)c2ccccc2S1 (configuration not stated)	0	0	0	0
COc1cc(Nc2nc(C)cc(Nc3ccc(N4CCOCC4)cc3)n2)cc(OC)c1OC	0	70	0	0
COc1ccc(-n2nnnc2-c2cccc(OC)c2)cc1	0	58	0	0
Cc1ccccc1OCc1nnc(SCC(=O)Nc2nc3ccccc3s2)n1C	0	0	0	0
Cn1cc(-c2ccc3cnc(Nc4ccc(-n5cnc(N6CCOCC6)n5)cc4)nc3c2)cn1	0	96	0	0
Cc1ccccc1Cn1cc(C=C2C(=O)N(C)C(=O)N(C)C2=O)c2ccccc21	0	0	0	0
COc1ccc(OC)c(N2C(=O)NC(=O)/C(=C/c3cccs3)C2=O)c1	0	0	0	0
O=C1NC2(CCN(C(=O)c3cccc4cccnc34)CC2)Oc2ccccc21	0	0	22.6	0
CCC(C)NC(=O)CS(=O)(=O)Cc1nc(-c2ccc(OC)cc2)oc1C (configuration not stated)	0	0	0	0
CN(C)N1C(N)=C(C#N)C(c2ccccc2Cl)C2=C1CC(c1ccccc1)CC2=O (configuration not stated)	0	39	0	0
COc1ccc2cc3[n+](cc2c1OC)CCc1cc2c(cc1-3)OCO2	0	56!	0	0
COC(=O)c1ccc([C@@H]2Nc3ccc(C(=O)O)cc3[C@@H]3C=CC[C@@H]32)cc1	0	0	0	73
Cc1ccc(NS(=O)(=O)c2ccc(Cl)s2)cc1S(=O)(=O)N1CCCCCC1	0	0	0	0
O=S(=O)(NC1CCCC1)c1cccc(-c2nnc(-c3ccccc3)o2)c1	0	33	0	0
O=C1/C(=C\C=C/c2ccco2)C(C(F)(F)F)=NN1c1ccccc1	0	0	0	65.2
O=C(Nc1cccc(O)c1)c1cc(-c2ccc3c(c2)OCO3)on1	0	97.2	0	0
Cc1ccccc1NC(=O)Cn1nnc(C(=O)NCc2cccs2)c1N	0	46.2	0	0
CC(=O)N1CCOc2cc(S(=O)(=O)N3CCCc4ccccc43)ccc21	0	0	0	0
COc1ccc(C(=O)N2CCNC(=O)C2)cc1S(=O)(=O)NCc1ccc(Cl)cc1	0	0	0	0
Cc1cccc(NCCCC(=O)N/N=C/c2ccccc2)c1	0	0	0	0
CCC(=O)NC(c1ccc([N+](=O)[O-])cc1)c1ccc2cccnc2c1O (configuration not stated)	0	85	0	0
